U2OS ROS induce = cancer cell ROS induction; U2OS ROS induction, H2DCF-DA fluorescence; ROS induction (% of piperlongumine), % at 10 µM; 2% of 46,000 active; in the data active = ROS induction above about 79%, passing the limit was not always enough;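 also: 0% = DMSO vehicle median and 100% = reference compound median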
NOMO-1 viab = STK33 inhibitor candidate reducing NOMO-1 cell viability | 7.5% of 37,000 active | AID 2330 | inhibition, % (test concentration not listed) | NOMO-1 AML viability, CellTiter-Glo luminescence, 72 h; in the data active = inhibition above about 80%
Starred values were filed as active, the others as inactive; . = not tested or not shown. The entries come from a sample that favours hits as a whole.

SMILES	U2OS ROS induce	NOMO-1 viab
CCN(CC)c1nc2ccccc2c(=O)n1-c1ccccc1	6	.
CCOC(=S)SCc1nc2ccccc2c(=O)n1-c1ccccc1	38	.
O=c1[nH]c2ccccc2n1C1CCN(CCCC(c2ccc(F)cc2)c2ccc(F)cc2)CC1	35	116*
CC1(C)C(=O)C=C[C@@]2(C)C1C[C@@H](O)[C@]1(C)C2CC[C@@]2(C)[C@H](c3ccoc3)OC(=O)[C@H]3O[C@]321 (stereo not given in full)	-4	24
CN(C)C(=O)Oc1cccc(N)c1	-2	.
CC(=O)Oc1ccc(/C=C/c2cc(OC(C)=O)cc(OC(C)=O)c2)cc1	13	88*
C=C(C)[C@H]1O[C@H]2CC[C@@]3(C)[C@@](O)(CC[C@H]4[C@@H]5OC(C)(C)[C@H]6C[C@@H]7C(=C)Cc8c(Cl)cc9[nH]c(c5c9c8[C@@]76O)[C@@]43C)[C@]23O[C@@H]3[C@H]1O	11	116*
COc1cc([C@@H]2c3cc4c(cc3[C@H](OC(C)=O)[C@H]3COC(=O)[C@@H]23)OCO4)cc(OC)c1OC	-11	108*
COc1ccc2c(c1OC)C(=O)O[C@H]2[C@H]1c2cc3c(cc2CCN1C)OCO3	7	15
Cc1cc(Br)c(NC(=O)C2C(C)(C)C2(C)C)c(Br)c1	1	89*
C=CC/C=C\C/C=C\CCCCCCCc1cc(O)cc(O)c1	-2	109*
Cc1ccc(OC(=O)N(C)C[C@H]2OCc3cnnn3CCCC(=O)N([C@@H](C)CO)C[C@@H]2C)cc1	8	.
C[C@@H]1CN([C@H](C)CO)C(=O)CCCn2cc(nn2)CO[C@@H]1CN(C)C(=O)Oc1ccc2ccccc2c1	31	.
C/C=C(/C)C(=O)O[C@H]1C(C)=C2[C@H]([C@@H]1OC(=O)CCCCCCC)[C@@](C)(OC(C)=O)C[C@H](OC(=O)CCC)[C@@]1(O)[C@H]2OC(=O)[C@@]1(C)O	13	122*
COC(=O)C12CC3CC(C(C)O)C1N(CCc1c2[nH]c2ccc(OC)cc12)C3 (stereo not given)	14	30
O=C(CCl)c1cc(Br)c(Br)s1	-9	99*
Cc1cc(C(F)F)n2nc(C(=O)Nc3ccc(Cl)cc3C(=O)c3ccccc3)nc2n1	-20	-21
C[C@H]1CN([C@@H](C)CO)C(=O)CCCn2cc(nn2)CO[C@@H]1CN(C)C(=O)Oc1ccc2ccccc2c1	134*	.
Cc1cc(OCc2c(F)cccc2Cl)c2c3c(c(=O)oc2c1)CCCC3	-3	.
CCN1C[C@]2(C)CC[C@H](OC)[C@@]34C1[C@@]1(OCO[C@@]15C[C@H](OC)[C@H]1C[C@]3(O)[C@@H]5[C@H]1OC)[C@@H](OC(C)=O)[C@H]24	6	11
COc1cc([C@@H]2c3cc4c(cc3[C@@H](O)C3COC(=O)C32)OCO4)cc(OC)c1O (stereo not given in full)	42	102*
COc1cc(C2c3cc4c(cc3CC3COC(=O)C32)OCO4)cc(OC)c1OC (stereo not given)	14	118*
CC(=O)c1cccc(NC(=O)CSC2c3ccccc3-c3ccccc32)c1	-15	38
CCC[C@H]1C[C@H]2OC(=O)c3c(cc(OC)c(OC)c3O)[C@H]2O1	0	14
CCCCCc1cc(OC)c(CC=C(C)C)c(O)c1C(=O)O	-10	.
SMILES	U2OS ROS induce	NOMO-1 viab
CC(C)(O)CCC(=O)[C@](C)(O)[C@H]1[C@H](O)C[C@@]2(C)[C@@H]3CC=C4C(C=C(O[C@@H]5O[C@H](CO)[C@@H](O)[C@H](O)[C@H]5O)C(=O)C4(C)C)[C@]3(C)C(=O)C[C@]12C (stereo not given in full)	-5	-10
CN1Cc2c(ccc3c2OCO3)[C@@H]2[C@H]1c1cc3c(cc1C[C@@H]2O)OCO3	-9	138*
COC(=O)C1=CO[C@H](C)[C@@H]2CN3CCC4(C(=O)Nc5ccccc54)C3C[C@H]12 (stereo not given in full)	5	.
O=C(CCCN1CCC2(CC1)C(=O)N(Cc1cccc(F)c1)CN2c1ccccc1)c1ccc(F)cc1	44	91*
CC1(C)C(C(=O)Nc2ccccc2C#N)C1(C)C	58	18
COC1=CC(=O)O[C@@H](CCc2ccc3c(c2)OCO3)C1	-8	13
CN1CCC2=C[C@H](O)[C@H]3OC(=O)c4cc5c(cc4[C@H]3[C@@H]21)OCO5	-10	26
C/C=C(\C)C(=O)OC1C(C)=C2C(C1OC(=O)CCCCCCC)C(C)(OC(C)=O)CC(OC(=O)CCC)C1(O)C2OC(=O)C1(C)O (stereo not given)	5	120*
CC[C@@H](C)C(=O)O[C@H]1[C@H](O)[C@H]2[C@@H](CN3C[C@@H](C)CC[C@H]3[C@@]2(C)O)C2C[C@]34O[C@@]5(O)[C@@H](OC(=O)[C@](C)(O)CC)CC[C@@]3(C)[C@@H]5[C@@H](OC(C)=O)[C@@H](OC(C)=O)[C@H]4[C@@]21O (stereo not given in full)	4	15
COc1ccc(CN2CCN(Cc3ccccc3C)CC2)cc1	-6	.

High-throughput results as filed in PubChem BioAssay.
